High-throughput results: PubChem BioAssay, several laboratories
14-3-3 Bad PPI = disrupts binding of bovine 14-3-3 zeta to phospho-Bad peptide; P63103; TR-FRET 14-3-3zeta/Dy647-pBad peptide displacement, 1 h; inhibition, % at 21.7 µM; actives 0.71% (n = 220,000); AID 781;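 active means inhibition above about 70%, limit read from the data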;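 further: 0% = full 14-3-3 plus peptide FRET controls and 100% = background without 14-3-3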
p47phox inh = blocks human p47phox regulatory protein of NADPH oxidases | P14598 | inhibition, % at 24.7 µM | AID 1274 | p47phox/p22phox peptide binding, fluorescence polarization, 2 h | actives 0.53% (n = 220,000);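 further: 0% = p47phox with labelled peptide and 100% = labelled peptide alone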
eIF4E 4G PPI = eIF4E/eIF4G interaction inhibition in translation initiation; TR-FRET eIF4E-eIF4GI(517-606) binding, 2 h; inhibition, % at 21.7 µM; actives 0.37% (n = 220,000); AID 782;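 further: 0% = full FRET control wells and 100% = background wells lacking eIF4GI fragment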
Target sequence (P63073 whole entry, looked up, the tested form may be a part): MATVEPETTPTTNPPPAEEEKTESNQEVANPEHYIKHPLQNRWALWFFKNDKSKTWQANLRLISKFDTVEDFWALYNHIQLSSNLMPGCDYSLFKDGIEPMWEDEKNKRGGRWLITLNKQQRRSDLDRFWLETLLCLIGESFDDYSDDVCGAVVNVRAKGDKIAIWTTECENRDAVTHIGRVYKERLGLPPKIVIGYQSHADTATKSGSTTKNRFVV
Target sequence (Q04637 whole entry, looked up, the tested form may be a part): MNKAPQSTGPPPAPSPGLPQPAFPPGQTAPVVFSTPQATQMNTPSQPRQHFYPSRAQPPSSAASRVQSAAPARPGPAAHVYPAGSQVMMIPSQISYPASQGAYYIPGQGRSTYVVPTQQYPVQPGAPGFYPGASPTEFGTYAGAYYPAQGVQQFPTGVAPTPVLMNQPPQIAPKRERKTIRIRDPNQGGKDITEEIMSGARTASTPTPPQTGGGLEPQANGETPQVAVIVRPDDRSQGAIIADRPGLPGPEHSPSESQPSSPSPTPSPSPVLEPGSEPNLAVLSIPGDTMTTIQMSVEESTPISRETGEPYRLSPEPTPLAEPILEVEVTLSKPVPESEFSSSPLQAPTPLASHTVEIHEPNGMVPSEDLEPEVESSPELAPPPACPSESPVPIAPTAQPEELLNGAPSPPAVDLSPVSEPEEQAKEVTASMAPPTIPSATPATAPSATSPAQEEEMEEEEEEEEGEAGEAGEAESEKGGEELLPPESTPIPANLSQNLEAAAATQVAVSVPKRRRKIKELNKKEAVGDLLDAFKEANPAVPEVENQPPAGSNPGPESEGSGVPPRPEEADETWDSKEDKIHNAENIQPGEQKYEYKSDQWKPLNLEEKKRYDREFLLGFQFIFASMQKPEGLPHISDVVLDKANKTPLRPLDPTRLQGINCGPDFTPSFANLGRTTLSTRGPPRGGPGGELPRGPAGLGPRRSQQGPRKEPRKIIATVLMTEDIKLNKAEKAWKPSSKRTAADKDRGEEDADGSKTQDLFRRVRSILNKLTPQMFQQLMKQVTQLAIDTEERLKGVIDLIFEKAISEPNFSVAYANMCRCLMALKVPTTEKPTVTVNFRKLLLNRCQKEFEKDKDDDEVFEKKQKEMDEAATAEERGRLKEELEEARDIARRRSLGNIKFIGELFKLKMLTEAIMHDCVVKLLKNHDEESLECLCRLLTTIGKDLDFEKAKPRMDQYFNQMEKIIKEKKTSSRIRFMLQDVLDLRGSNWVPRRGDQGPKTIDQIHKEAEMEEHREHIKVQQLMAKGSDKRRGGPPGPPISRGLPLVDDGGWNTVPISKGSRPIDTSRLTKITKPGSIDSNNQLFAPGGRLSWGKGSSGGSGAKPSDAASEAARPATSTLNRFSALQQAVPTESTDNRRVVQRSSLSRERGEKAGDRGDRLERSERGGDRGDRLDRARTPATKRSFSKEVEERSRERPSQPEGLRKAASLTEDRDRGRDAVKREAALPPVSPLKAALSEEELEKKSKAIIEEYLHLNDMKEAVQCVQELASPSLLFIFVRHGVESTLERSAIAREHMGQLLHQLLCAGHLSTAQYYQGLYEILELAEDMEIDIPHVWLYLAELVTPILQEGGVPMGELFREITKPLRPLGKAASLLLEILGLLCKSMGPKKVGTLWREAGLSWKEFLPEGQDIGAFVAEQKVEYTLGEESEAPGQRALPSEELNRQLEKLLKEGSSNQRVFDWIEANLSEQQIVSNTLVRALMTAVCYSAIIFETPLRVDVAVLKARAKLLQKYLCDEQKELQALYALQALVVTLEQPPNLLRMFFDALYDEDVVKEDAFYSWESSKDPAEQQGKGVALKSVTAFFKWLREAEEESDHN
Mcl1 Noxa PPI = Mcl-1/Noxa interaction inhibition. inhibition, % at 21.7 µM. TR-FRET Mcl-1/Noxa peptide binding, 2 h. actives 1.5% (n = 220,000). Q07820;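 active means compounds that cut the protein-peptide binding signal by more than 50% relative to plate controls in a single-dose test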;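 further: His-tagged Mcl-1 with rhodamine Noxa BH3 peptide and terbium anti-His antibody; 0% = Mcl-1 plus Noxa peptide wells and 100% = peptide-only wells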
Mcl1 Bid PPI = Mcl-1/Bid interaction inhibition | actives 0.97% (n = 220,000) | TR-FRET Mcl-1/Bid-Dy647 peptide binding, 1536-well | Q07820 | AID 1021 | inhibition, % at 21.7 µM;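 active means compounds that cut the binding signal by more than half at the single screening dose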;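 further: His-tagged Mcl-1 with europium anti-His antibody binding Bid BH3 peptide; 0% = Mcl-1 plus peptide wells and 100% = peptide-only wells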
Bim-Mcl-1 = disrupts Bim peptide binding to human Mcl-1 | Q07820 | AID 1009 | Bead-based flow cytometry, Bim peptide-Mcl-1 binding | inhibition, % at 10 µM | actives 0.1% (n = 190,000); in the data active means inhibition above about 40%;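 further: 0% = no compound tracer wells and 100% = peptide blocker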
The depositor's hits bear a star; . = not tested or not shown; [ ] = another dose, or the depositor's remark. An excerpt weighted towards active compounds, which were near 3.3% of everything screened.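 How the source made its calls, unless noted: active means inhibition above about 30% (limit read from the data); inactive means the rest.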

SMILES	14-3-3 Bad PPI	p47phox inh	eIF4E 4G PPI	Mcl1 Noxa PPI	Mcl1 Bid PPI	Bim-Mcl-1
C=CCOC(=O)/C(=C\c1ccccc1)NC(=O)c1ccc(C)cc1	-0.3	-2.6	-1.0	117.0*	-17.1	1.0
CN1C(C(=O)NCc2ccco2)CC2Cn3c(nc4cc(Cl)c(Cl)cc43)C21 (centres undefined)	-5.3	4.0	-6.5	-4.9	-63.2	.
CCOc1cccc2sc(Cl)nc12	-4.5	-1.1	-8.3	11.7	-22.1	-4.0
Cc1cc(NC(=O)CSc2nc3ccccc3c(=O)n2Cc2ccc(F)cc2)no1	73.7*	23.2	11.7	-180.3	56.7*	-1.0
COc1ccccc1N(CC(O)Cn1ccnc1C)S(=O)(=O)c1ccc(C)cc1 (centres undefined)	-12.8	-5.7	1.4	-5.5	-27.9	0.0
O=C(c1ccco1)N1CCN(Cc2cccc(F)c2)CC1	73.5*	-4.6	1.0	32.3	21.5	1.0
Cc1cc(C)c(S(=O)(=O)Nc2ccnc(-c3cccnc3)n2)c(C)c1	-22.7	-1.2	1.5	-48.0	-14.8	-2.0
CCCCCCC(=O)Oc1ccc(N2C(=O)CCC2=O)cc1	1.9	6.5	1.7	55.2*	5.3	2.0
CC(C)NC(=S)N(CCc1ccncc1)C(C)C	-6.9	-5.6	-1.7	15.3	-34.4	0.0
O=C1NC(=S)S/C1=C1\Sc2ccccc2N1CCCS(=O)(=O)O	10.5	-17.7	1.7	74.5*	5.3	-5.0
O=C(O)c1ccc(-c2ccc(/C=N/Nc3ccc([N+](=O)[O-])cc3)o2)cc1	-2.8	-39.5	8.9	61.7*	-49.2	.
CC(C)NCC(=O)Nc1c2c(nc3ccccc13)CCC2	29.9	-16.4	31.0*	45.5	34.3	.
O=C(CN1CCN(C2CCCCC2)CC1)Nc1ccccc1-c1ccccc1	83.1*	1.4	5.2	8.0	44.1	0.0
CCC1C(=O)N=C(SCC(=O)Nc2nc3ccccc3s2)NC1=O (centres undefined)	-1.0	-21.5	-1.7	18.1	-10.5	-5.0
C#CC(C)(C)NC(=O)c1sccc1Oc1ccc(F)cc1[N+](=O)[O-]	-7.8	-2.0	-3.5	-11.4	-2.5	0.0
COC(=O)c1cc(=O)nc2sc3ccccc3n12	.	-0.4	.	4.8	4.6	0.0
COc1ccc(C(=O)Oc2cccc(/C=N/NC(N)=S)c2)cc1	-17.1	-13.3	19.0	31.4	-66.8	-7.0
COc1cnn(-c2ccccc2)c(=O)c1SCc1ccc(Cl)cc1Cl	-6.7	-6.3	-8.2	85.2*	-48.2	-5.0
CN(C)S(=O)(=O)c1cccc(NC(=O)c2cc3ccccc3o2)c1	75.1*[fluorescence artefact?]	-15.1	1.0	10.6	-20.7	0.0
COc1ccc(C(CCN2CCOCC2)c2c(O)cc(OC)cc2OC)cc1 (centres undefined)	-2.9	-10.8	0.1	-8.2	-47.0	.
N/C(Cc1ccc(Cl)cc1)=N\OC(=O)c1ccccc1	13.6	-6.9	0.6	-6.5	-1.7	-2.0
C1=CC2CC1CC2CN1CCN(Cc2ccccc2)CC1 (centres undefined)	45.9	-2.4	-0.2	-6.2	61.3*	5.0
CCOc1ccc(N2C(=O)CCC2=O)cc1	-8.9	9.6	6.8	6.0	-22.2	3.0
CCOc1ccc(CN(C)CCc2ccccn2)cc1	53.1	4.9	0.9	15.2	41.0	0.0
O=C(O)CC1(CC(=O)NCc2ccncc2)CCCCC1	-13.1	-7.0	0.4	-0.6	-3.5	.
SMILES	14-3-3 Bad PPI	p47phox inh	eIF4E 4G PPI	Mcl1 Noxa PPI	Mcl1 Bid PPI	Bim-Mcl-1
Cc1ccc(NS(=O)(=O)c2cc([N+](=O)[O-])ccc2NNC(=S)Nc2cccc(Cl)c2)c(C)c1	-3.0	-47.8	3.5	87.7*	45.6	0.0
CN(C)c1ccc(/C=C2\N=C(c3ccc(Cl)c([N+](=O)[O-])c3)NC2=O)cc1	56.9	.	11.2	72.6*	39.9	0.0
CC1CCN(CCCn2c(=S)[nH]c3c(sc4ccccc43)c2=O)CC1	-11.3	-7.5	1.7	59.1*	-80.4	-3.0
O=C(N/N=C/c1ccc(-c2ccc(Cl)c(C(=O)O)c2)o1)c1cc2c(ccc3ccccc32)o1	56.8	-25.6	24.8	109.7*	95.6*	.
COc1ccc(NC(=O)CN2CCOCC2)cc1	73.0*	-7.3	-2.1	-2.6	71.4*	-3.0
CC(C)C(c1nnnn1CCc1ccccc1)N1CCOCC1 (centres undefined)	70.5*	0.3	-23.9	25.8	-10.9	-1.0
CCCCC(=O)Nc1ccc2oc(-c3ccncc3)nc2c1	10.7	-0.4	54.9*	13.4	-16.8	0.0
CC(C)Sc1cc(N2CCOCC2)nc(-c2ccc(Cl)cc2)n1	7.3	-5.9	-0.4	-3.6	-0.7	3.0
CCOC(=O)c1sc(NC(=O)CC)c(C#N)c1C	-2.6	-7.3	-1.8	4.0	-13.0	-1.0
CNS(=O)(=O)c1ccc2nc(NC(=O)/C=C/c3ccco3)sc2c1	-13.3	-28.9	1.9	18.9	-59.4	0.0
CCOc1ccc2c(c1)C(c1cccs1)=NNC(c1cccnc1)=N2	-0.1	44.1*	2.7	14.1	-14.5	0.0
COc1ccc(Cn2c(SCc3cc(C)ccc3C)nc3cc(OC)c(OC)cc3c2=N)cc1	-2.4	66.4*	-64.6	19.1	4.6	-6.0
O=C(Cc1ccccc1)Nc1ccc(N2CCCC2)cc1	.	7.5	.	81.7*	-56.5	-2.0
COc1nccc(Nc2ccccc2)c1C#N	.	44.1*	.	-6.4	-0.8	4.0
CCCn1nc(NC(=O)c2cccs2)c2cc3ccccc3nc21	76.8*[fluorescence artefact?]	-17.6	6.7	14.9	18.4	0.0
COc1ccc(CNC(=O)C2CCCN2S(=O)(=O)c2ccc(F)cc2)cc1 (centres undefined)	-4.4	-2.4	2.8	-20.9	-24.4	2.0
Cc1ccc(O)c(C(=O)c2cnc3c(c2)c(C)nn3-c2ccccc2)c1	-10.5	-5.2	-2.7	2.2	-9.5	-5.0
COc1cc(OC)c2c(O)c3c(c(-c4c5c(c(O)c6c(OC)cc(OC)cc46)CO[C@@H](C)[C@H]5O)c2c1)[C@H](O)[C@H](C)OC3	44.1	-120.7	20.4	101.5*	78.8*	-4.0
